Anthrax LF prot: anthrax lethal factor protease inhibition | P15917 | AID 588501 | 360,000 tested, 0.12% active | multiplex microsphere protease cleavage assay, LF | inhibition, % at 10 µM; also: plate controls were buffer without enzyme for full effect and enzyme alone for no effect
Target sequence (P15917 whole entry, looked up): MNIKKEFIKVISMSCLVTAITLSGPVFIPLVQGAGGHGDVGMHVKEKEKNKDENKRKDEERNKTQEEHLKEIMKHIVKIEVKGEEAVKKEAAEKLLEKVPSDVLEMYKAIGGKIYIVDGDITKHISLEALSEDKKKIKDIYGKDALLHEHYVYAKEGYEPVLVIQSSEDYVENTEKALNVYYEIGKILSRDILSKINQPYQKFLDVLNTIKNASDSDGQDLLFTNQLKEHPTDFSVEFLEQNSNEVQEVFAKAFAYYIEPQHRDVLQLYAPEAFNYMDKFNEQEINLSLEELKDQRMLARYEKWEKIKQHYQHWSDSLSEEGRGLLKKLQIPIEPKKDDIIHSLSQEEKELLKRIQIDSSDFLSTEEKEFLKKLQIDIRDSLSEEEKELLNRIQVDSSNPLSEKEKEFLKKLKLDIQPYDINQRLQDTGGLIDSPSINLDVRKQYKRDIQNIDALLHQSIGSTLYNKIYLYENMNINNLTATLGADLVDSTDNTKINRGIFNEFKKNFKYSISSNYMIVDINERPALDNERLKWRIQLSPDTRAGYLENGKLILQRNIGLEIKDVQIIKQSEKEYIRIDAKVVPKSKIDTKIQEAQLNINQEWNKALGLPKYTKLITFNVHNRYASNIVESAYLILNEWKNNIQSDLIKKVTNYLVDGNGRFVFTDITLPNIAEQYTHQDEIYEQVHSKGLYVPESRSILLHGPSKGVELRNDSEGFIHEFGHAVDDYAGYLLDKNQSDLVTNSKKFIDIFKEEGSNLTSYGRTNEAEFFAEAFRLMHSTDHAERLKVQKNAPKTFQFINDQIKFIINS
Bead autofluor: counter-screen for toxin protease inhibitors: compound fluorescence. compound autofluorescence counterscreen, microsphere flow cytometry; active compounds read high. 360,000 tested, 3.1% active. AID 624483. fluorescence intensity (test concentration not listed); in the data active = fluorescence intensity above about 16000; inconclusive = no clear call, values can overlap the other calls
BoNT A protease: blocks Botulinum neurotoxin A light chain protease. multiplex microsphere protease substrate cleavage, flow cytometry. inhibition, % at 10 µM. 360,000 tested, 0.17% active. AID 588499; also: plate controls were buffer without enzyme for full effect and enzyme alone for no effect
BoNT-F LC inh: blocks Botulinum neurotoxin F light chain protease. Multiplex microsphere protease cleavage assay, flow cytometry. inhibition, % at 10 µM. 360,000 tested, 0.22% active; in the data active = inhibition above about 35%, passing the limit was not always enough; inconclusive = no clear call, values can overlap the other calls; also: plate controls were buffer without enzyme for full effect and enzyme alone for no effect
Numbers without * were called inactive. A selection: hits, their analogues and other compounds. The true share with any hit is near 3.5%. Rule as the data show it, unless noted: active = inhibition above about 30%; inconclusive = no clear call, values can overlap the other calls; inactive = below that.

How did O=C(Nc1cccc2ccccc12)c1cnccn1 do in these assays?
Anthrax LF prot: -9; Bead autofluor: 2985; BoNT A protease: 2; BoNT-F LC inh: 4

Results for COc1ccc(C(=O)Nc2n[nH]c(-c3ccncc3)n2)cc1 ?
Anthrax LF prot: -4; Bead autofluor: 18001*; BoNT A protease: -6; BoNT-F LC inh: -4

What do the screens show for `O=S1(=O)CC(N2CCN(CC3CC3)CC2)CN1Cc1ccc(F)cc1` (configuration not stated)?
Anthrax LF prot: 4; Bead autofluor: 5418; BoNT A protease: 0; BoNT-F LC inh: -4

What do the screens show for `C=C(C)CSc1nnc(-c2cccc(Cl)c2)n1N`?
Anthrax LF prot: -3; Bead autofluor: 21220*; BoNT A protease: 4; BoNT-F LC inh: 5

How did O=C(CSc1nnc(-c2ccccn2)o1)Nc1ccccc1Cl do in these assays?
Anthrax LF prot: 0; Bead autofluor: 4353; BoNT A protease: 0; BoNT-F LC inh: 4

What do the screens show for `O=C(c1ccc(S(=O)(=O)N2CCC(c3nc4ccccc4s3)CC2)cc1)N1CCOCC1`?
Anthrax LF prot: 1; Bead autofluor: 23501*; BoNT A protease: -4; BoNT-F LC inh: -2

How did CC(CC(=O)O)CC(=O)Nc1ccccc1C(=O)O (configuration not stated) do in these assays?
Anthrax LF prot: 3; Bead autofluor: 22711*; BoNT A protease: 0; BoNT-F LC inh: -5

How did COc1cccc(CN2CC(C(=O)NCCc3nccs3)CCC2=O)c1 (configuration not stated) do in these assays?
Anthrax LF prot: -6; Bead autofluor: 2986; BoNT A protease: 0; BoNT-F LC inh: 0

What do the screens show for `CC(=O)NC1(C(F)(F)F)N=C2SCCN2C1=O` (configuration not stated)?
Anthrax LF prot: -1; Bead autofluor: 22076*; BoNT A protease: inconclusive; BoNT-F LC inh: -9

How did Cc1cc(NC(=O)c2noc3c2CCCCC3)no1 do in these assays?
Anthrax LF prot: -2; Bead autofluor: 9941; BoNT A protease: -1; BoNT-F LC inh: -7

What do the screens show for `CCOc1cccc(CN2CCC(Oc3ccc(C(=O)N4CCCC4)cc3)CC2)c1O`?
Anthrax LF prot: -3; Bead autofluor: 3606; BoNT A protease: 0; BoNT-F LC inh: -1

Results for Cc1[nH]c2ccccc2c1/C=C(\C#N)C(=O)NCc1ccccc1 ?
Anthrax LF prot: 7; Bead autofluor: 11132; BoNT A protease: 53*; BoNT-F LC inh: -25

What do the screens show for `O=C(CN1C(=O)c2ccccc2C1=O)c1ccccc1`?
Anthrax LF prot: -2; Bead autofluor: 2760; BoNT A protease: -1; BoNT-F LC inh: -3

Results for CN1CCN(S(=O)(=O)c2cccc(S(=O)(=O)c3cccc(S(=O)(=O)N4CCN(C)CC4)c3)c2)CC1 ?
Anthrax LF prot: 0; Bead autofluor: 21260*; BoNT A protease: -1; BoNT-F LC inh: 0

What do the screens show for `CN(C(=O)/C(N=Nc1cccc(C(F)(F)F)c1)=C(\O)C(F)(F)F)c1ccccc1`?
Anthrax LF prot: -1; Bead autofluor: 16687*; BoNT A protease: -1; BoNT-F LC inh: -1

How did Cc1cc2oc(C(=O)N(Cc3ccco3)C3CCS(=O)(=O)C3)cc(=O)c2cc1Cl (configuration not stated) do in these assays?
Anthrax LF prot: 3; Bead autofluor: 23579*; BoNT A protease: 0; BoNT-F LC inh: 3

How did COc1ccccc1COc1ccc2c(C)c(CC(=O)O)c(=O)oc2c1C do in these assays?
Anthrax LF prot: -1; Bead autofluor: 4935; BoNT A protease: -2; BoNT-F LC inh: 1

Results for O=c1[nH]c(CSc2nnc(-c3ccccc3)n2C2CCCCC2)nc2ccccc12 ?
Anthrax LF prot: 0; Bead autofluor: 22043*; BoNT A protease: 3; BoNT-F LC inh: 3

Results for COc1cc(OC)c(C2C(C(=O)N3CCOCC3)=C(C)NC3=C2C(=O)CC(C)(C)C3)cc1OC (configuration not stated) ?
Anthrax LF prot: 5; Bead autofluor: 8576; BoNT A protease: 2; BoNT-F LC inh: 4

What do the screens show for `O=C(O)Cn1nc(-c2ccc(F)cc2)oc1=O`?
Anthrax LF prot: 4; Bead autofluor: 3262; BoNT A protease: 0; BoNT-F LC inh: 16

How did COc1ccc(N2CCN(C(=O)CN3c4cccc5cccc(c45)S3(=O)=O)CC2)cc1 do in these assays?
Anthrax LF prot: 0; Bead autofluor: 5276; BoNT A protease: 4; BoNT-F LC inh: 0

What do the screens show for `COCCCn1c(=N)c(C(=O)NCc2ccc3c(c2)OCO3)cc2c(=O)n3cccc(C)c3nc21`?
Anthrax LF prot: 0; Bead autofluor: 5084; BoNT A protease: 1; BoNT-F LC inh: -3

Results for Cc1ccc(N(Cc2cc(=O)[nH]c3ccccc23)C(=O)c2ccco2)cc1 ?
Anthrax LF prot: -3; Bead autofluor: 23679*; BoNT A protease: -1; BoNT-F LC inh: 2

How did COC(=O)Cn1cc(C=C2C(=O)NC(=O)NC2=O)c2ccccc21 do in these assays?
Anthrax LF prot: 12; Bead autofluor: 3011; BoNT A protease: 0; BoNT-F LC inh: 42*

Results for CCCCN(CCCC)S(=O)(=O)c1ccc2oc(C(=O)N3CCOCC3)c(C)c2c1 ?
Anthrax LF prot: -1; Bead autofluor: 24116*; BoNT A protease: -2; BoNT-F LC inh: -3

What do the screens show for `Cc1ccc(OCC(=O)N2N=C(C(F)(F)F)CC2(O)C(C)(C)C)cc1C` (configuration not stated)?
Anthrax LF prot: -7; Bead autofluor: 19845*; BoNT A protease: 2; BoNT-F LC inh: -1

Results for O=C(CNc1cccc(F)c1)N1CCc2ccccc2C1 ?
Anthrax LF prot: 0; Bead autofluor: 2915; BoNT A protease: 2; BoNT-F LC inh: -10

What do the screens show for `COc1cccc(C(=O)NCc2ccc(N3CCN(C(=O)OC(C)(C)C)CC3)cc2)c1`?
Anthrax LF prot: -1; Bead autofluor: 20260*; BoNT A protease: 1; BoNT-F LC inh: 2

Results for CCNC(=O)C1CCCN(c2nc(C)cc(C)n2)C1 (configuration not stated) ?
Anthrax LF prot: -1; Bead autofluor: 4365; BoNT A protease: 0; BoNT-F LC inh: -2

What do the screens show for `Cc1cc(C(=O)CN(Cc2ccc(F)cc2)S(=O)(=O)c2ccc3c(c2)OCCO3)c(C)n1C`?
Anthrax LF prot: -3; Bead autofluor: 20608*; BoNT A protease: inconclusive; BoNT-F LC inh: -4

What do the screens show for `COc1ccc(C2C(Oc3ccccc3)C(=O)N2c2ccc(C)c(C)c2)cc1OC` (configuration not stated)?
Anthrax LF prot: -2; Bead autofluor: 3278; BoNT A protease: -1; BoNT-F LC inh: -8

How did Cc1cc(C)c2c(C)nn(C3CCCCC3)c2n1 do in these assays?
Anthrax LF prot: -4; Bead autofluor: 16323*; BoNT A protease: inconclusive; BoNT-F LC inh: 0

What do the screens show for `O=C(c1cccc(F)c1)N1CCN(S(=O)(=O)c2ccc(C(F)(F)F)cc2)CC1`?
Anthrax LF prot: 0; Bead autofluor: 22916*; BoNT A protease: inconclusive; BoNT-F LC inh: 2

Results for CC12CCC(=O)C=C1CCCC2=O (configuration not stated) ?
Anthrax LF prot: -10; Bead autofluor: 2879; BoNT A protease: 0; BoNT-F LC inh: 1

How did CCOc1cc2[nH]c(=S)n(C3CC3)c(=O)c2cc1OCC do in these assays?
Anthrax LF prot: 1; Bead autofluor: 3956; BoNT A protease: 0; BoNT-F LC inh: -1

How did C=CCNc1nnc(SC2CC(=O)N(c3ccc(OC)cc3)C2=O)s1 (configuration not stated) do in these assays?
Anthrax LF prot: -6; Bead autofluor: 17184*; BoNT A protease: -3; BoNT-F LC inh: -4
